Assay [1] addresses Sphingosine kinase 1 (Homo sapiens) (UniProt Q9NYA1). To be noted: at 1 µM.
For assay [2], the target named is T1, Sphingosine kinase 2 (Homo sapiens) (UniProt Q9NRA0).
T1 sequence (whole entry): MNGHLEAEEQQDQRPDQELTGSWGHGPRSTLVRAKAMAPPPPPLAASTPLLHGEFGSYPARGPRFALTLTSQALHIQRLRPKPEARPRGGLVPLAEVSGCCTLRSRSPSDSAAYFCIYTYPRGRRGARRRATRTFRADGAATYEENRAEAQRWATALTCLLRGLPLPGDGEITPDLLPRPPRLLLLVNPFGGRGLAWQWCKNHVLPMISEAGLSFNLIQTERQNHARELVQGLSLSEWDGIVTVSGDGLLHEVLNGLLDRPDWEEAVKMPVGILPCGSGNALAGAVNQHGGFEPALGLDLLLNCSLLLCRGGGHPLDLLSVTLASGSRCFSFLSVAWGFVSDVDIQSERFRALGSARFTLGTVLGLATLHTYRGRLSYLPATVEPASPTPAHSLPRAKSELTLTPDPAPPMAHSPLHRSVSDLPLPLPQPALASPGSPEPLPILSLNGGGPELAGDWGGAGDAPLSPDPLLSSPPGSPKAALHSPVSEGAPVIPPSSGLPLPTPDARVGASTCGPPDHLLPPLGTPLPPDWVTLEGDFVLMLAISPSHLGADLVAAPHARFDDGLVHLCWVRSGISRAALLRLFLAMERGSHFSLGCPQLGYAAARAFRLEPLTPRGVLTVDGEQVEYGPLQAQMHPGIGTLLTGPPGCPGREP
To be noted: at 0.1 µM.

Assay [3] has as its target T1, Sphingosine kinase 2 (Homo sapiens). As to conditions: at 1 µM.
In assay [4] the target is Casein kinase II subunit alpha (Homo sapiens) (UniProt P68400). To be noted: at 0.1 µM.
The target is the same in assay [5]. As to conditions: at 1 µM.
Assay [6] addresses T2, Inhibitor of nuclear factor kappa-B kinase subunit alpha (Homo sapiens) (UniProt O15111).
T2 sequence (whole entry): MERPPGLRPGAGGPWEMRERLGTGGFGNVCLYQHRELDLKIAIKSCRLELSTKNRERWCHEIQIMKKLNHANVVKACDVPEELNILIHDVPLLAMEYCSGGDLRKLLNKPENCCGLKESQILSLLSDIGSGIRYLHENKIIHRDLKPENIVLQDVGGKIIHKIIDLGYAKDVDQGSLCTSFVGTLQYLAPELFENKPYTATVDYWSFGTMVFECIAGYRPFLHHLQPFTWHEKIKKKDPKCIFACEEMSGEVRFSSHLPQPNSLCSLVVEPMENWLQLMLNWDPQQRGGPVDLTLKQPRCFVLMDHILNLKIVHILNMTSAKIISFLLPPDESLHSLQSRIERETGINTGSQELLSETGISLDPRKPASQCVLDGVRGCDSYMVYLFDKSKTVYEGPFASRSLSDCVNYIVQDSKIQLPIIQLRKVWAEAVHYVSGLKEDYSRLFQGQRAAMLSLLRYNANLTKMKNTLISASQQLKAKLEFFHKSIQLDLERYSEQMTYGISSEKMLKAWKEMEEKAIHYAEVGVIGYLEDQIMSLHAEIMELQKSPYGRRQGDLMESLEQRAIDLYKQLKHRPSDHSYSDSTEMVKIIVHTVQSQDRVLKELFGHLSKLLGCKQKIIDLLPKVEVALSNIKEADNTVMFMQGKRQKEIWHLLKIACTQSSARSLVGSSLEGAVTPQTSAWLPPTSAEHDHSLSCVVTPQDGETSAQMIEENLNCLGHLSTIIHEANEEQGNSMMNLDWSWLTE
To be noted: at 1 µM.

The target in assay [7] is T3, Inhibitor of nuclear factor kappa-B kinase subunit beta (Homo sapiens) (UniProt O14920).
T3 sequence (whole entry): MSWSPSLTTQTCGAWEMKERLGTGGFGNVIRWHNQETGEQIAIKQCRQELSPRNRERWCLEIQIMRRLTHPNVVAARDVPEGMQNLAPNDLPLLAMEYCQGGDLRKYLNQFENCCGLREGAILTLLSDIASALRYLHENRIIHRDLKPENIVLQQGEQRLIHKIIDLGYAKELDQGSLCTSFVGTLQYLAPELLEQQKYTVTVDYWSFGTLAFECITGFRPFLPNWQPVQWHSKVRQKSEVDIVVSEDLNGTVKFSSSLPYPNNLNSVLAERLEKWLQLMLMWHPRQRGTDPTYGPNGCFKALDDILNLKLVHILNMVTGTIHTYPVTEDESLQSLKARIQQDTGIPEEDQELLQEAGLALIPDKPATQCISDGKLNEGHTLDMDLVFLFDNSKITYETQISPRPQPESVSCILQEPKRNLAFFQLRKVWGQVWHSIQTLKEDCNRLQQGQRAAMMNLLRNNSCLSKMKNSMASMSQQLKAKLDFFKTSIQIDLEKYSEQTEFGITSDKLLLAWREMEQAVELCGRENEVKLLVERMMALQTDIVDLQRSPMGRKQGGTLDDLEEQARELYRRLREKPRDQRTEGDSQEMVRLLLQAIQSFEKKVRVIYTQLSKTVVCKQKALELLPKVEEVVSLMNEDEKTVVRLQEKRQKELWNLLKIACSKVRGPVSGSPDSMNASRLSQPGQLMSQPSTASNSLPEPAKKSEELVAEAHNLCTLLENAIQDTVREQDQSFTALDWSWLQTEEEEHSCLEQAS
To be noted: at 0.1 µM.

Assay [8] concerns the target T3, Inhibitor of nuclear factor kappa-B kinase subunit beta (Homo sapiens). To be noted: at 1 µM.
In assay [9] the target is T4, Inhibitor of nuclear factor kappa-B kinase subunit epsilon (Homo sapiens) (UniProt Q14164).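 Also: mean inhibition of IKKε reported, from the GSK PKIS dataset.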
T4 sequence (whole entry): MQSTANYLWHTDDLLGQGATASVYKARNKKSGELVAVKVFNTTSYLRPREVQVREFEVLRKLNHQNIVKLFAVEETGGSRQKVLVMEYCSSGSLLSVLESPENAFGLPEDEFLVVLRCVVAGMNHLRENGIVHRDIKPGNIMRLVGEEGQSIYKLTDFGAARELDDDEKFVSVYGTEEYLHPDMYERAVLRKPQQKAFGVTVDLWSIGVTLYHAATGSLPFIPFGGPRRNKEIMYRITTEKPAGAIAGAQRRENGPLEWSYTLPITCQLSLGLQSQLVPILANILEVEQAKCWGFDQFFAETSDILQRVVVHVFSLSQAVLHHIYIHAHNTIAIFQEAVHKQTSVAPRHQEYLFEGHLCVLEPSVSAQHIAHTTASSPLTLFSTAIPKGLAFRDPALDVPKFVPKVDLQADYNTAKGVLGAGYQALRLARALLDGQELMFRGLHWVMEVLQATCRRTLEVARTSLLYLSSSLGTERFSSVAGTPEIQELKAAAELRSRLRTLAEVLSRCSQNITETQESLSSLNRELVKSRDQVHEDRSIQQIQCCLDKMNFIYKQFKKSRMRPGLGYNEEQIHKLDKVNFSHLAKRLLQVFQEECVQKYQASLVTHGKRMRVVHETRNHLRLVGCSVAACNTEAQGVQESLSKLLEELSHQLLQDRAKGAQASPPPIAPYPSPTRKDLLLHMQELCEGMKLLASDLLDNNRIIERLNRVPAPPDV
To be noted: at 0.1 µM.

Assay [10] deals with T5, Serine/threonine-protein kinase Nek1 (Homo sapiens) (UniProt Q96PY6).
T5 sequence (whole entry): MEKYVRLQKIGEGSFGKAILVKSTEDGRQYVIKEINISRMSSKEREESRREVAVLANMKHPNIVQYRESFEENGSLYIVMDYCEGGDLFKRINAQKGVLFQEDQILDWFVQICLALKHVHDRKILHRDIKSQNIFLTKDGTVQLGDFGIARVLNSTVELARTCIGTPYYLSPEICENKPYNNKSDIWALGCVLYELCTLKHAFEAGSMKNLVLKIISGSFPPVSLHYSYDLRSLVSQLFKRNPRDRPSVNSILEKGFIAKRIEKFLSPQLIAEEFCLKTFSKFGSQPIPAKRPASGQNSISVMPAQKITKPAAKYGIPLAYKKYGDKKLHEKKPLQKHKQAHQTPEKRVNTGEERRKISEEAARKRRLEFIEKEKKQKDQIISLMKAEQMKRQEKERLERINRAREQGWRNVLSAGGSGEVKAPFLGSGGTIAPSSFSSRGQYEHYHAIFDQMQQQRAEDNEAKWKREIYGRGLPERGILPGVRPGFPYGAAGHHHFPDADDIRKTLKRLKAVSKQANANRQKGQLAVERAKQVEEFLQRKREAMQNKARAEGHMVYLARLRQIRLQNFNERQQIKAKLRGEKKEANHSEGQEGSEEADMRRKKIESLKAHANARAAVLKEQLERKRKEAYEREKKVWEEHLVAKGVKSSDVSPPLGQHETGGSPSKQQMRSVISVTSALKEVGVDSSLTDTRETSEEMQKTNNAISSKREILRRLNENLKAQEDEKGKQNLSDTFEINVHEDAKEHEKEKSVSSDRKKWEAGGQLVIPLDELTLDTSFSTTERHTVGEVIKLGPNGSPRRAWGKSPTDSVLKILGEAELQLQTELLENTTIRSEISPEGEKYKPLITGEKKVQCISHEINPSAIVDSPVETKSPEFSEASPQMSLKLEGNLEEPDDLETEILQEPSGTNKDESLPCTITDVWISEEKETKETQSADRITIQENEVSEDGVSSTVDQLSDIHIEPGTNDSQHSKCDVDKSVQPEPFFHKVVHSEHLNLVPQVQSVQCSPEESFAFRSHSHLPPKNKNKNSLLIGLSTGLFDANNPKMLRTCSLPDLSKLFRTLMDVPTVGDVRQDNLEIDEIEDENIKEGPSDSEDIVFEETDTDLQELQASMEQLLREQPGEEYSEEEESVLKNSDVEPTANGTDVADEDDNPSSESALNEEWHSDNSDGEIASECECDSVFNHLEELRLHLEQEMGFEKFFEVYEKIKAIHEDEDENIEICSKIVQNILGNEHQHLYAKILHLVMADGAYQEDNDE
To be noted: at 0.1 µM.

Assay [11] addresses T5, Serine/threonine-protein kinase Nek1 (Homo sapiens). As to conditions: at 1 µM.
Assay [12] deals with T6, Serine/threonine-protein kinase Nek2 (Homo sapiens) (UniProt P51955).
T6 sequence (whole entry): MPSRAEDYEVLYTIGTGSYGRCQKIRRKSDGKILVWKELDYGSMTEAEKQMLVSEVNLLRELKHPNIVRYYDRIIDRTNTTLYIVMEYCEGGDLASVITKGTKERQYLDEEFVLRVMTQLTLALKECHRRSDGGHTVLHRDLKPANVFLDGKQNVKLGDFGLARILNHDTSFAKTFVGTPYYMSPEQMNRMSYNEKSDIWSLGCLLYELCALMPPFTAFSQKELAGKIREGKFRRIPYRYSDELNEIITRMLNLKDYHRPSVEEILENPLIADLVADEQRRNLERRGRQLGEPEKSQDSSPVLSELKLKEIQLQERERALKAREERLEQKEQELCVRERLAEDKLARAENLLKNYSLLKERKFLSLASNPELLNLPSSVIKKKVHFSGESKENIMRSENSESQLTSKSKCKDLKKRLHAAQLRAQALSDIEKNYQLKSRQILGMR
To be noted: at 0.1 µM.

Assay [13] deals with T6, Serine/threonine-protein kinase Nek2 (Homo sapiens). To be noted: at 1 µM.
Assay [14] addresses Serine/threonine-protein kinase Nek6 (Homo sapiens) (UniProt Q9HC98). As to conditions: at 0.1 µM.
Assay [15] shares this target. As to conditions: at 1 µM.
The target in assay [16] is Serine/threonine-protein kinase Nek7 (Homo sapiens) (UniProt Q8TDX7). To be noted: at 0.1 µM.
The target is the same in assay [17]. As to conditions: at 1 µM.
In assay [18] the target is T7, Serine/threonine-protein kinase Nek9 (Homo sapiens) (UniProt Q8TD19).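 Also: reported value is the mean percent inhibition of NEK9.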
T7 sequence (whole entry): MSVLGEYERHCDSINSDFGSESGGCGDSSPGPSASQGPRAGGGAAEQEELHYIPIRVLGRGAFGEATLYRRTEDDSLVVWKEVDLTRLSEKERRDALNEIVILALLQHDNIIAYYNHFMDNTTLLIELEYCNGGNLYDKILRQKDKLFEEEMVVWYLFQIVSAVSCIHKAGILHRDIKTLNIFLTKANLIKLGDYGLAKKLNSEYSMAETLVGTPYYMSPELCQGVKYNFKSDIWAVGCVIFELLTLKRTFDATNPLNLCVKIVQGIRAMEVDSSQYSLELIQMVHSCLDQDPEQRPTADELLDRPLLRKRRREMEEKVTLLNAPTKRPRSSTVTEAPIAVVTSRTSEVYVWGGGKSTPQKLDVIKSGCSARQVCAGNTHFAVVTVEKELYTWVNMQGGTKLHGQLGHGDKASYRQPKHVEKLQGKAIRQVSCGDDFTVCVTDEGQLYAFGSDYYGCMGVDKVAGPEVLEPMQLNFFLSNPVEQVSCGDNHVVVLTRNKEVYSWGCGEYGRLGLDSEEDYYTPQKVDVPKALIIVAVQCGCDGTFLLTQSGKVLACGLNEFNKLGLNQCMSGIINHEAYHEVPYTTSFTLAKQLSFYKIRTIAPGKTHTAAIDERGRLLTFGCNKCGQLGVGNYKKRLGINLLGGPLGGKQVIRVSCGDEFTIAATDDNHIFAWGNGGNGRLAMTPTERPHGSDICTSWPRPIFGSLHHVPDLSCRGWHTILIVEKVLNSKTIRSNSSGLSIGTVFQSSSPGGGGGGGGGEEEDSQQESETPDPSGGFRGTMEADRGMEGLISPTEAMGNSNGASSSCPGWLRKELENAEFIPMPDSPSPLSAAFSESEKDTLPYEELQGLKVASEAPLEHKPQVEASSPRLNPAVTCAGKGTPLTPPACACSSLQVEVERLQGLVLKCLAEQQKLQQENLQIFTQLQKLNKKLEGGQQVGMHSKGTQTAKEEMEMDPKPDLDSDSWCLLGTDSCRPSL
To be noted: at 0.1 µM.

Sequence of Casein kinase II subunit alpha (Homo sapiens) (P68400 whole entry, looked up): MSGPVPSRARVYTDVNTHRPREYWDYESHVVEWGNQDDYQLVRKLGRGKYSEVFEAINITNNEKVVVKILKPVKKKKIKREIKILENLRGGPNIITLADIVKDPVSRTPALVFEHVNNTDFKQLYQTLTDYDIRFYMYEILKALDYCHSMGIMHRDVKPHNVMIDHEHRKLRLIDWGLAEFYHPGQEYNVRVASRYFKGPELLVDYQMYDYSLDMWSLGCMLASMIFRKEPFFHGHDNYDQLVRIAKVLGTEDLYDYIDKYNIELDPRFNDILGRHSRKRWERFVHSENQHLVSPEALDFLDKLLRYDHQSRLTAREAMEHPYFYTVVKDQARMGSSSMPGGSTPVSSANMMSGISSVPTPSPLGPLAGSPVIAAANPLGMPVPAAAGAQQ
Sequence of Serine/threonine-protein kinase Nek6 (Homo sapiens) (Q9HC98 whole entry): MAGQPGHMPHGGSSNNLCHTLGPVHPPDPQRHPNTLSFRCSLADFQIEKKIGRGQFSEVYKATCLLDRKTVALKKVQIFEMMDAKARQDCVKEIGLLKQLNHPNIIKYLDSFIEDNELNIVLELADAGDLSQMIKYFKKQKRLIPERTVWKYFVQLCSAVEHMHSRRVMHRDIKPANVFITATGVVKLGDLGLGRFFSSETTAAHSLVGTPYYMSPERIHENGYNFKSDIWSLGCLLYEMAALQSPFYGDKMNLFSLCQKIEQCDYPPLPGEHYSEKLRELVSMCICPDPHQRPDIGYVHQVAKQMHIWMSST
Sequence of Serine/threonine-protein kinase Nek7 (Homo sapiens) (Q8TDX7 whole entry, looked up): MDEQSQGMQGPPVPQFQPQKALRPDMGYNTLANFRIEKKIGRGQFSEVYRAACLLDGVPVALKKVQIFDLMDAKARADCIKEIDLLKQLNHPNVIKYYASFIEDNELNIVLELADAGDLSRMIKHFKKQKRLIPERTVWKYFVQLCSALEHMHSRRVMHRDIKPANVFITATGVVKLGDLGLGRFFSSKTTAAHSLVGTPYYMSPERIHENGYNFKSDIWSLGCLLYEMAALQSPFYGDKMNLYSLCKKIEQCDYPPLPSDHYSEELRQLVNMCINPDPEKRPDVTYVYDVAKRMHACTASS
Sequence of Sphingosine kinase 1 (Homo sapiens) (Q9NYA1 whole entry): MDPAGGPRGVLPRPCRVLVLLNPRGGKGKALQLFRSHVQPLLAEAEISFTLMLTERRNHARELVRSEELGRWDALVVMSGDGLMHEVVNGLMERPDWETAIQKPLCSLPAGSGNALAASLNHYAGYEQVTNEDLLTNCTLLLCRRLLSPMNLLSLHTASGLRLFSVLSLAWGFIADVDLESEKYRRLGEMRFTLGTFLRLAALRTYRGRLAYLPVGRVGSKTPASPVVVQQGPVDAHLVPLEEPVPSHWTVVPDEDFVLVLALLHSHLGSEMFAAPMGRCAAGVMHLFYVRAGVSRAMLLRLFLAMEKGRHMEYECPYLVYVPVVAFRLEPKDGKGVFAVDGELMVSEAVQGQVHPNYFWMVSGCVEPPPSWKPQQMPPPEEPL

For orientation: inhibition means the change of the read-out against control, counted positive when it falls. Consider `Fc1ccc(-c2ncn(CCCN3CCOCC3)c2-c2ccncc2)cc1`, for which the inhibition is -2.07% in assay [1]; -0.81% in [2]; -0.25% in assay [3]; -2.49% in assay [4]; -6% in [5]; -8.87% in assay [6]. The inhibition in assay [7] was 7.22%; in assay [8], 3.34%; in assay [9] it was 4.58%; in assay [10], 0.93%; in assay [11], 0.52%; in [12] it was -0.45%. In addition, the inhibition is -0.45% in assay [13]; 1.11% in assay [14]; -0.51% in assay [15]; 2.31% in [16]; 1.74% in assay [17]; 0.56% in assay [18].
